From PubChem
The sample as a whole holds a higher share of hits than the screen did.
Dicer processing: inhibitors of human Dicer processing of pre-microRNA | Q9UPY3 | cat-ELCCA pre-miR-21 Dicer processing, chemiluminescence; active compounds read high | z-score at 25 µM | 47,000 compounds, 6% hits | AID 1347074; in the data active means z-score above about 3, passing the limit was not always enough;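 further: plate controls were vehicle for no effect and no enzyme for full effect; higher signal means more uncleaved substrate so more Dicer inhibition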
Active calls of the source: *.

SMILES	Dicer processing
Cc1ccc(OCCSc2nc(C)cc(=O)[nH]2)cc1	4.9*
CCOC(=O)c1cnc2ccc(OCC)cc2c1Cl	0.45
O=C(CSc1nc2ccccc2nc1SCC(=O)N1CCOCC1)N1CCOCC1	1.5
COc1cccc(NC(=O)Nc2c(-c3cccc(C(F)(F)F)c3)c(C(F)(F)F)nn2C)c1	-0.27
Cc1ccc(S(=O)(=O)n2c(=O)oc3cc(Cl)ccc32)cc1	16*
CCOC(=O)c1c(O)n(-c2ccccc2)c(=S)n(-c2ccccc2)c1=S	-1.6
CCCS(=O)(=O)N1CCN(Cc2ccc(Br)cc2)CC1	2.4
O=C(c1ccc(F)cc1)c1oc2ccccc2c1NC(=O)C1COc2ccccc2O1 (centres undefined)	-0.34
CC(CC(=O)O)CC(=O)Nc1nncs1 (centres undefined)	-2.2
CCOc1cccc(=O)c2c(C)[nH]c(C)c12	1.8
C=C(C)c1cccc(C(C)(C)NC(=O)NCCc2ccc(S(N)(=O)=O)cc2)c1	3.9*
COc1ccc(-c2n[nH]c(C)c2-c2ccc(F)cc2)c(O)c1	1.6
Cc1c(C(=O)O)c2cc(NS(=O)(=O)c3cccs3)ccc2n1S(=O)(=O)c1cccs1	7.5*
COC(=O)C1=C(C)NC2=C(C(=O)CCC2)C1c1ccc(CN2C(=O)c3ccccc3C2=O)o1 (centres undefined)	0.61
Cc1nnc(NC(=O)c2nn(-c3ccccc3)nc2C)s1	-1.2
CCOC(=O)c1cnc(C(F)(F)F)nc1Nc1ccccc1Cl	-1.2
C=CCOc1ccc(C2C(C(=O)OC)=C(C)NC3=C2C(=O)c2ccccc23)cc1 (centres undefined)	-1.9
COCCCn1c(O)c(C#N)c(C)cc1=O	-1.4
COc1ccc(NC(=S)N(CCC#N)C2CCCCC2)cc1	1.6
CCOC(=O)c1cc(-c2ccc(Br)s2)n[nH]c1=O	0.81
CCN1C(=O)C(NC(C)=O)c2cc(C)cc(C)c21 (centres undefined)	0.67
Cc1ccc2[nH]c(=O)cc(C(=O)OCC(=O)c3ccc(Br)cc3)c2c1	-0.05
CS/C(=C(/C#N)S(=O)(=O)C(C)C)N1CCCCC1	4.2*
Cc1ccc(CSc2n[nH]c(=O)[nH]c2=O)cc1	-5.5
Cc1[nH]c2ccccc2c1C1(O)C(=O)N(Cc2cccs2)c2ccccc21 (centres undefined)	-1.3
SMILES	Dicer processing
O=C(CCc1ccc(O)cc1)c1c(O)cc(O)cc1O	3.6*
CC(C)n1c(NCc2ccccc2O)nc2ccccc21	0.13
COc1cc2c(cc1OC)C(C)N(C(=S)Nc1cc(Cl)ccc1Cl)CC2 (centres undefined)	1.4
Cc1cc(Cl)ccc1NC(=S)N(C)N	1.3
COC(=O)c1sccc1N/N=C(\C#N)S(=O)(=O)c1ccc(Cl)cc1	1.1
COc1ccc(S(=O)(=O)NCCCC(=O)O)cc1	3.1*
Cc1nn(C(C)(C)C)c(NC(=O)c2ccc(Cl)cc2Cl)c1Br	3.3*
COc1ccccc1C1Oc2ccccc2C2CC(c3cccnc3)=NN21 (centres undefined)	2.4
CCn1c2c(c(=O)[nH]c1=O)C(c1ccc(F)cc1)C1=C(N2)c2ccccc2C1=O (centres undefined)	-2.3
CCOC(=O)C1=NNC2C(=O)N(c3ccccc3)C(=O)C12 (centres undefined)	0.66
O=C(NC1CCN(c2nccc(C(F)(F)F)n2)CC1)c1cccs1	-0.84
Cc1ccc2c(c1)S/C(=C\c1sc3ccccc3[n+]1C)N2CCO	1.1
CC(=O)Oc1ccc(C2C(C(=O)OCC(C)C)=C(C)NC3=C2C(=O)CC(c2ccccc2)C3)cc1 (centres undefined)	7*
COc1ccc(OC)c(C2Oc3ccccc3C3CC(c4ccccc4O)=NN32)c1 (centres undefined)	6*
COc1cccc(C2C3=C(CC(C)(C)CC3=O)OC3=C2C(=O)CC(C)(C)C3)c1O	0.63
COc1ccc2c(c1)c(=O)oc1cc3occ(-c4ccc(C)cc4)c3cc12	-1
N/C(=N\NS(=O)(=O)c1ccccc1)c1cnccn1	-1.2
COC(=O)c1nn(-c2ccc(F)cc2)ccc1=O	-0.48
COC(=O)c1ccccc1NC(=S)Sc1ccc(Cl)cc1	-1.5
CCCCN(C(=O)NC(=O)Nc1ccc(Cl)cc1)S(C)(=O)=O	-0.52
Cc1ccc(C2CC(=O)c3cnc(Nc4ccc(C)cc4C)nc3C2)cc1 (centres undefined)	4.2
FC(F)(F)c1ccc(Sc2cc(C(F)(F)F)nc3cc(Cl)cc(Cl)c23)nc1	-0.02
COc1cc(OC)cc(C(C)(C)OC(=O)NCC(=O)O)c1	-1.2
CSc1ccccc1NC(=O)c1nn2c(c1Cl)NC(c1ccco1)CC2C(F)(F)F (centres undefined)	4.4*
CC1CCc2c(sc(NC(=O)c3ccco3)c2C(=O)N2CCOCC2)C1 (centres undefined)	3*
SMILES	Dicer processing
Cc1cccc(Cn2nc(C(C)(C)C)cc2-c2nnc(SCC(=O)Nc3ccccc3Cl)o2)c1	2.3
OC[C@H](O)[C@H](O)[C@@H](O)[C@@H](O)C1NCCS1 (some centres undefined)	-1.1
COc1ccc(-c2nc(Nc3nc4ccccc4o3)ncc2C#N)cc1	1.9
Cn1c(=O)c2c(nc(Cl)n2Cc2ccc(F)cc2)n(C)c1=O	3.1*
CC1=C(C(=O)OC(C)C)C(c2cccc3ccccc23)C2=C(CC(C)(C)CC2=O)N1 (centres undefined)	1
COc1ccc(C2C(=O)c3ccccc3C2=O)cc1OC	1.4
O=C(O)c1c[nH]c2c(-c3ccccc3)c(C(F)(F)F)sc2c1=O	4.8*
CSc1sc(C(=O)NNC(=O)c2ccc(Cl)cc2)cc1S(=O)(=O)C(C)C	2.4
O=C(COC(=O)CN1C(=O)C(=O)c2ccccc21)NCc1ccco1	1.4
O=C(Nc1nnc(Sc2ccnc3cc(Cl)ccc23)s1)c1sc2ccccc2c1Cl	-0.11
O=C(c1nn2c(c1Cl)NC(c1ccc(Cl)cc1)CC2C(F)(F)F)N1CCSCC1 (centres undefined)	0.58
O=C1Nc2ccc(S(=O)(=O)NCCO)c3cccc1c23	0.31
Cc1ccc2nc(NC3=NCN(Cc4ccccc4Cl)CN3)nc(C)c2c1	0.71
CC(=O)Nc1ccc(NS(=O)(=O)c2ccc(C)cc2)cc1[N+](=O)[O-]	-0.02
C[C@@H](N)C(=O)OCc1ccccc1	-0.77
O=C(O)c1c(N2CCCCC2)ccc([N+](=O)[O-])c1N1CCCCC1	-0.06
O=C(c1nn2c(c1Cl)NC(c1ccc(F)cc1)CC2C(F)(F)F)N1CCCCC1 (centres undefined)	8.8
S=C(NC1CC2CCC1C2)NN1C2CSC1CS2 (centres undefined)	-0.56
O=C(Nc1cc(Cl)ccc1O)c1cccs1	1.3
CCC(C)OC(=O)C(C)Oc1ccc2c(=O)c(-c3ccc(Cl)cc3)coc2c1 (centres undefined)	-0.61
COc1ccc(O)c(C2=NN3C(C2)c2ccccc2OC3c2ccncc2)c1 (centres undefined)	11*
CCc1ccc(CN2CCN(C3CCCC(C)C3)CC2)cc1 (centres undefined)	3*
O=S(=O)(Nc1ccccc1N1CCOCC1)c1ccc(-c2ccccn2)s1	4.8*
COc1cc(C2Oc3c(OC)cccc3C3CC(c4ccccc4O)=NN32)ccc1O (centres undefined)	2.6
Cc1ccc(O)c(C2=NN3C(C2)c2cc(Cl)ccc2OC3c2cccnc2)c1 (centres undefined)	-0.6
SMILES	Dicer processing
O=C(Oc1ccc2c(=O)ccoc2c1)c1ccc(Cl)cc1Cl	2.1
N#CCCN(CN1C(=O)c2ccccc2C1=O)C1CCCCC1	-0.62
Cc1ccc(-c2cc(C(F)(F)F)c(C#N)c(SCC(=O)O)n2)cc1	-0.53
CCC1=C(C(=O)OC)C(c2ccc(Br)cc2)n2ncnc2N1 (centres undefined)	-0.67
COc1ccc(-c2cc(=O)c3ccccc3o2)cc1	0.02
O=c1cc(-c2ccccc2)nc2cc(-c3ccccc3)[nH]n12	0.61
Cc1ccc(C)n1-c1ccc(-c2n[nH]c(=S)n2-c2ccccc2)cc1	1.3
O=C1CC(NCc2ccc(Cl)cc2)C(=O)N1c1ccc(Br)cc1 (centres undefined)	-3.3
Cc1ccccc1Nc1nc(C2(C)CC(C(C)C)C(=O)O2)cs1 (centres undefined)	-0.01
CCOC(=O)CSC(=Nc1ccccc1)c1c(-c2c(Cl)cccc2Cl)noc1C	0.93
CCOc1ccc(OCCSc2nc(C)cc(=O)[nH]2)cc1	0.06
